Measured values from PubChem BioAssay AID1159580 (chemical genetic matrix, 2015).
The campaign covered roughly 5,500 compounds. About 2,000 (36%) were called active. Not shown: some 18% with an inconclusive outcome. Some of the results follow. A number with no mark means an inactive call. Rule as the data show it: active = normalized growth mostly below about 0.91 (no sharp cut-off); inconclusive = no clear call, values can overlap the other calls; inactive = mostly above about 0.92.

Test: chemical genetic growth profiling, strain panel (AID 1159580);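 also: tested at 20 µM; growth read once vehicle control cultures reached saturation at 30 °C; 1 = growth at the plate median or of vehicle wells; lower values mean less growth of the strain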
Settings: S. cerevisiae deletion strains, growth OD

CCOP(=S)(OCC)SCn1c(=O)oc2cc(Cl)ccc21
normalized growth (locus YAL013W, strain DEP1, active compounds read low): 1 | normalized growth (locus YAL021C, strain ccr4, active compounds read low): 0.957 | normalized growth (locus YAL026C, strain drs2, active compounds read low): 0.972 | normalized growth (locus YAL030W, strain snc1, active compounds read low): 0.947 | normalized growth (locus YBL061C, strain skt5, active compounds read low): 0.949 | normalized growth (locus YBR009C, strain hhf1, active compounds read low): 1.35 [resistant] (active) | normalized growth (locus YBR021W, strain FUR4, active compounds read low): 0.998 | normalized growth (locus YBR023C, strain chs3, active compounds read low): 0.946 | normalized growth (locus YBR171W, strain sec66, active compounds read low): 0.922 | normalized growth (locus YBR229C, strain ROT2, active compounds read low): 0.997 | normalized growth (locus YBR231C, strain swc5, active compounds read low): 0.956 | normalized growth (locus YBR279W, strain paf1, active compounds read low): 0.977 | normalized growth (locus YCL011C, strain gbp2, active compounds read low): 0.961 | normalized growth (locus YCL016C, strain dcc1, active compounds read low): 0.955 | normalized growth (locus YCL029C, strain bik1, active compounds read low): 0.985 | normalized growth (locus YCL061C, strain MRC1, active compounds read low): 0.956 | normalized growth (locus YCL069W, strain vba3, active compounds read low): 0.968 | normalized growth (locus YCR088W, strain abp1, active compounds read low): 0.961 | normalized growth (locus YDL005C, strain med2, active compounds read low): 0.968 | normalized growth (locus YDL035C, strain GPR1, active compounds read low): 0.987 | normalized growth (locus YDL040C, strain nat1, active compounds read low): 0.961 | normalized growth (locus YDL074C, strain BRE1, active compounds read low): 0.928 | normalized growth (locus YDL101C, strain DUN1, active compounds read low): 1.01 | normalized growth (locus YDL134C, strain PPH21, active compounds read low): 0.991 | normalized growth (locus YDL185W, strain tfp1, active compounds read low): 1 | normalized growth (locus YDL192W, strain arf1, active compounds read low): 0.989 | normalized growth (locus YDR001C, strain nth1, active compounds read low): 0.96 | normalized growth (locus YDR069C, strain doa4, active compounds read low): 0.956 | normalized growth (locus YDR101C, strain arx1, active compounds read low): 0.992 | normalized growth (locus YDR137W, strain rgp1, active compounds read low): 0.81 (active) | normalized growth (locus YDR150W, strain NUM1, active compounds read low): 0.995 | normalized growth (locus YDR159W, strain sac3, active compounds read low): 0.97 | normalized growth (locus YDR162C, strain NBP2, active compounds read low): 0.987 | normalized growth (locus YDR195W, strain ref2): 1.04 | normalized growth (locus YDR297W, strain sur2, active compounds read low): 0.943 | normalized growth (locus YDR318W, strain mcm21, active compounds read low): 0.993 | normalized growth (locus YDR334W, strain swr1, active compounds read low): 0.965 | normalized growth (locus YDR335W, strain msn5, active compounds read low): 0.974 | normalized growth (locus YDR388W, active compounds read low): 0.994 | normalized growth (locus YDR392W, strain spt3, active compounds read low): 0.872 | normalized growth (locus YDR502C, strain sam2, active compounds read low): 0.986 | normalized growth (locus YEL003W, strain gim4, active compounds read low): 0.961 | normalized growth (locus YEL037C, strain rad23, active compounds read low): 0.975 | normalized growth (locus YEL061C, strain CIN8 (second series), active compounds read low): 0.96 | normalized growth (locus YEL061C, strain CIN8, active compounds read low): 0.99 | normalized growth (locus YER015W, strain faa2, active compounds read low): 0.967 | normalized growth (locus YER016W, strain bim1, active compounds read low): 0.958 | normalized growth (locus YER110C, active compounds read low): 0.993 | normalized growth (locus YER111C, strain swi4, active compounds read low): 0.965 | normalized growth (locus YER155C, strain BEM2 (second series), active compounds read low): 0.952 | normalized growth (locus YER155C, strain BEM2, active compounds read low): 0.993 | normalized growth (locus YER167W, strain BCK2, active compounds read low): 1 | normalized growth (locus YFR010W, strain ubp6, active compounds read low): 0.979 | normalized growth (locus YGL078C, strain dbp3, active compounds read low): 0.984 | normalized growth (locus YGL086W, strain mad1, active compounds read low): 0.986 | normalized growth (locus YGL167C, strain pmr1, active compounds read low): 0.921 | normalized growth (locus YGL173C, strain kem1, active compounds read low): 0.943 | normalized growth (locus YGL227W, strain vid30, active compounds read low): 0.963 | normalized growth (locus YGL240W, strain doc1, active compounds read low): 0.935 | normalized growth (locus YGL248W, strain PDE1, active compounds read low): 0.985 | normalized growth (locus YGL253W, strain hxk2, active compounds read low): 0.961 | normalized growth (locus YGR078C, strain PAC10, active compounds read low): 0.994 | normalized growth (locus YGR135W, strain pre9, active compounds read low): 0.977 | normalized growth (locus YGR229C, strain SMI1, active compounds read low): 1.01 | normalized growth (locus YGR252W, strain gcn5, active compounds read low): 0.987 | normalized growth (locus YHR013C, strain ard1, active compounds read low): 1.01 | normalized growth (locus YHR027C, strain rpn1, active compounds read low): 0.959 | normalized growth (locus YHR030C, strain SLT2, active compounds read low): 0.984 | normalized growth (locus YHR079C, strain IRE1 (second series), active compounds read low): 0.996 | normalized growth (locus YHR094C, strain hxt1, active compounds read low): 0.994 | normalized growth (locus YHR129C, strain ARP1, active compounds read low): 0.986 | normalized growth (locus YHR142W, strain chs7, active compounds read low): 0.954 | normalized growth (locus YHR200W, strain rpn10, active compounds read low): 0.99 | normalized growth (locus YIL066C, strain RNR3, active compounds read low): 1.01 | normalized growth (locus YIL073C, strain SPO22, active compounds read low): 1.06 | normalized growth (locus YIL125W, strain kgd1, active compounds read low): 0.984 | normalized growth (locus YIR030C, strain dcg1, active compounds read low): 0.989 | normalized growth (locus YJL092W, strain hpr5, active compounds read low): 0.965 | normalized growth (locus YJL095W, strain BCK1 (second series), active compounds read low): 0.941 | normalized growth (locus YJL095W, strain BCK1, active compounds read low): 0.975 | normalized growth (locus YJL115W, strain asf1, active compounds read low): 0.969 | normalized growth (locus YJL129C, strain trk1, active compounds read low): 0.907 | normalized growth (locus YJL134W, strain LCB3, active compounds read low): 0.994 | normalized growth (locus YJL154C, strain vps35, active compounds read low): 0.972 | normalized growth (locus YJL164C, strain tpk1, active compounds read low): 0.943 | normalized growth (locus YJL166W, strain qcr8, active compounds read low): 0.942 | normalized growth (locus YJL168C, strain set2, active compounds read low): 0.991 | normalized growth (locus YJL187C, strain SWE1 (second series), active compounds read low): 1 | normalized growth (locus YJL187C, strain SWE1, active compounds read low): 0.95
